Measurements published in PubChem BioAssay AID1159580 (chemical genetic matrix, 2015).
The whole screen tested about 5,500 compounds, of which about 2,000 (36%) were called active. Another 18% or so got no clear call; they are omitted. No stated cut-off is given here; in the data, active means normalized growth mostly below about 0.91 (no sharp cut-off); inconclusive means no clear call, values can overlap the other calls; inactive means mostly above about 0.92. Some of the results follow.

Assay: chemical genetic growth profiling, strain panel (AID 1159580);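 further: tested at 20 µM; growth read once vehicle control cultures reached saturation at 30 °C; 1 = growth at the plate median or of vehicle wells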
Details: S. cerevisiae deletion strains, growth OD

Measured: normalized growth

CCCCCN=C(N)N/N=C\c1c[nH]c2ccc(OC)cc12
inactive: locus YAL013W, strain DEP1, stronger effect = lower value 1.01 | locus YAL021C, strain ccr4, stronger effect = lower value 0.985 | locus YAL026C, strain drs2, stronger effect = lower value 0.928 | locus YAL030W, strain snc1, stronger effect = lower value 1.01 | locus YBL061C, strain skt5, stronger effect = lower value 1.01 | locus YBR009C, strain hhf1, stronger effect = lower value 0.985 | locus YBR021W, strain FUR4, stronger effect = lower value 0.989 | locus YBR023C, strain chs3, stronger effect = lower value 0.988 | locus YBR171W, strain sec66, stronger effect = lower value 1.03 | locus YBR229C, strain ROT2, stronger effect = lower value 1 | locus YBR231C, strain swc5, stronger effect = lower value 1 | locus YBR279W, strain paf1, stronger effect = lower value 1.01 | locus YCL011C, strain gbp2, stronger effect = lower value 1 | locus YCL016C, strain dcc1, stronger effect = lower value 0.985 | locus YCL029C, strain bik1, stronger effect = lower value 1.03 | locus YCL069W, strain vba3, stronger effect = lower value 1.02 | locus YCR088W, strain abp1, stronger effect = lower value 1.02 | locus YDL005C, strain med2, stronger effect = lower value 1.01 | locus YDL035C, strain GPR1, stronger effect = lower value 0.989 | locus YDL040C, strain nat1, stronger effect = lower value 0.998 | locus YDL074C, strain BRE1, stronger effect = lower value 1.01 | locus YDL101C, strain DUN1, stronger effect = lower value 1.01 | locus YDL134C, strain PPH21, stronger effect = lower value 0.997 | locus YDL185W, strain tfp1, stronger effect = lower value 1.06 | locus YDL192W, strain arf1, stronger effect = lower value 1.03 | locus YDR001C, strain nth1, stronger effect = lower value 1.01 | locus YDR069C, strain doa4, stronger effect = lower value 1.02 | locus YDR101C, strain arx1, stronger effect = lower value 1.02 | locus YDR137W, strain rgp1, stronger effect = lower value 1.07 | locus YDR150W, strain NUM1, stronger effect = lower value 1.02 | locus YDR159W, strain sac3, stronger effect = lower value 0.965 | locus YDR162C, strain NBP2, stronger effect = lower value 0.993 | locus YDR195W, strain ref2 1.01 | locus YDR297W, strain sur2, stronger effect = lower value 1 | locus YDR318W, strain mcm21, stronger effect = lower value 1.02 | locus YDR334W, strain swr1, stronger effect = lower value 1.01 | locus YDR335W, strain msn5, stronger effect = lower value 1.01 | locus YDR388W, stronger effect = lower value 1.03 | locus YDR392W, strain spt3, stronger effect = lower value 0.911 | locus YDR502C, strain sam2, stronger effect = lower value 1 | locus YEL003W, strain gim4, stronger effect = lower value 1.01 | locus YEL037C, strain rad23, stronger effect = lower value 1.01 | locus YEL061C, strain CIN8 (second series), stronger effect = lower value 1.01 | locus YEL061C, strain CIN8, stronger effect = lower value 0.994 | locus YER015W, strain faa2, stronger effect = lower value 0.982 | locus YER016W, strain bim1, stronger effect = lower value 1 | locus YER110C, stronger effect = lower value 1.05 | locus YER111C, strain swi4, stronger effect = lower value 1.02 | locus YER155C, strain BEM2 (second series), stronger effect = lower value 0.968 | locus YER155C, strain BEM2, stronger effect = lower value 1.01 | locus YER167W, strain BCK2, stronger effect = lower value 1.01 | locus YFR010W, strain ubp6, stronger effect = lower value 1.03 | locus YGL078C, strain dbp3, stronger effect = lower value 1.02 | locus YGL086W, strain mad1, stronger effect = lower value 1.01 | locus YGL167C, strain pmr1, stronger effect = lower value 1.01 | locus YGL173C, strain kem1, stronger effect = lower value 1.01 | locus YGL227W, strain vid30, stronger effect = lower value 1.02 | locus YGL240W, strain doc1, stronger effect = lower value 1.01 | locus YGL248W, strain PDE1, stronger effect = lower value 1 | locus YGL253W, strain hxk2, stronger effect = lower value 1.03 | locus YGR078C, strain PAC10, stronger effect = lower value 1.02 | locus YGR135W, strain pre9, stronger effect = lower value 1.02 | locus YGR229C, strain SMI1, stronger effect = lower value 0.997 | locus YGR252W, strain gcn5, stronger effect = lower value 1.01 | locus YHR013C, strain ard1, stronger effect = lower value 1.03 | locus YHR027C, strain rpn1, stronger effect = lower value 1 | locus YHR030C, strain SLT2, stronger effect = lower value 1.01 | locus YHR079C, strain IRE1 (second series), stronger effect = lower value 1.01 | locus YHR094C, strain hxt1, stronger effect = lower value 1.02 | locus YHR129C, strain ARP1, stronger effect = lower value 0.999 | locus YHR142W, strain chs7, stronger effect = lower value 0.993 | locus YHR200W, strain rpn10, stronger effect = lower value 1.04 | locus YIL066C, strain RNR3, stronger effect = lower value 0.996 | locus YIL073C, strain SPO22, stronger effect = lower value 1.02 | locus YIL125W, strain kgd1, stronger effect = lower value 1.01 | locus YIR030C, strain dcg1, stronger effect = lower value 1.02 | locus YJL092W, strain hpr5, stronger effect = lower value 1.01 | locus YJL095W, strain BCK1 (second series), stronger effect = lower value 1.01 | locus YJL095W, strain BCK1, stronger effect = lower value 0.987 | locus YJL115W, strain asf1, stronger effect = lower value 1 | locus YJL129C, strain trk1, stronger effect = lower value 1.02 | locus YJL134W, strain LCB3, stronger effect = lower value 1.01 | locus YJL154C, strain vps35, stronger effect = lower value 1.01 | locus YJL164C, strain tpk1, stronger effect = lower value 0.978 | locus YJL166W, strain qcr8, stronger effect = lower value 1.02 | locus YJL168C, strain set2, stronger effect = lower value 1.02 | locus YJL187C, strain SWE1 (second series), stronger effect = lower value 1 | locus YJL187C, strain SWE1, stronger effect = lower value 1
